± gives the standard deviation of the averaged measurements.
Key:
[1] = test system: MDA-MB-231; test: cell viability relative to vehicle unstimulated control (fraction); higher = more viable cells; conditions: pre-treatment time: 18 h then 24 h IFNg/TNF
[2] = test system: MDA-MB-231; test: kynurenine production, fold change vs DMSO IFNg/TNF control; higher = more kynurenine produced (less inhibition); conditions: pre-treatment time: 18 h then 24 h IFNg/TNF
Method in brief: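 Fold change over cytokine-stimulated vehicle wells on the same plate is the measure used for kynurenine production, averaged across duplicate plates in the first screening round. MDA-MB-231 cells, seeded 24 h beforehand at 7 × 10^4/well in 96-well plates, were pre-treated 18 h with each natural product in 0.1% DMSO and stimulated 24 h at 37°C with IFNγ (1 U/ml) and TNF (6.25 ng/ml). Supernatants were read at 492 nm following trichloroacetic acid and p-dimethylaminobenzaldehyde treatment, against 0–100 μM standards.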
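Throughout, for cell viability relative to vehicle unstimulated control: viability of the cells left after supernatant collection, read with Deep Blue dye added for 4 h, as absorbance at 570 nm minus 600 nm.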

Compound	cell viability [1]	kynurenine production [2]
C[C@@H]1O[C@@H](O[C@@H]2[C@@H](O)[C@H](O[C@H]3CC[C@]4(C)[C@H]5CC=C6[C@@H]7CC(C)(C)CC[C@]7(C(=O)O[C@@H]7O[C@H](CO)[C@@H](O)[C@H](O)[C@H]7O)CC[C@@]6(C)[C@]5(C)CC[C@H]4C3(C)C)O[C@H](C(=O)O)[C@H]2O)[C@H](O)[C@H](O)[C@H]1O (compound dose: 10 uM)	0.941 ± 0.015	0.932 ± 0.11
C=C1C[C@]23C[C@@]1(O)CC[C@H]2[C@@]12C=C[C@H](O)[C@@](C)(C(=O)O1)[C@H]2[C@@H]3C(=O)O [Gibberellic acid] (compound dose: 10 uM)	0.951 ± 0.013	0.799 ± 0.11
CC(C)=C[C@H]1C[C@](C)(O)[C@H]2[C@H]3CC[C@@H]4[C@@]5(C)CC[C@H](O[C@@H]6O[C@H](CO)[C@@H](O)[C@H](O[C@@H]7O[C@H](CO)[C@@H](O)[C@H](O)[C@H]7O)[C@H]6O[C@@H]6O[C@@H](CO)[C@H](O)[C@H]6O)C(C)(C)[C@@H]5CC[C@@]4(C)[C@@]34CO[C@@]2(C4)O1 [Bacoside A3] (compound dose: 10 uM)	0.944 ± 0.034	0.672 ± 0.11
C=C(C)[C@@H]1CC=C(C)CC1 [(-)-Limonene] (compound dose: 10 uM)	1.1 ± 0.035	0.935 ± 0.21
CC(=O)O[C@@H]1CC[C@@]2(C)[C@@H](CC[C@]3(C)[C@@H]2[C@H](O)C=C2[C@@H]4[C@@H](C)[C@H](C)CC[C@]4(C)CC[C@]23C)[C@@]1(C)C(=O)O [3-O-Acetyl-11-hydroxy-beta-boswellic acid] (compound dose: 10 uM)	0.8634 ± 0.0022	0.988 ± 0.083
